The values below come from paper PMC3218832.

In one assay the target is RELA (p65) subunit of heterodimer;p52 subunit (Homo sapiens;Homo sapiens, UniProt Q04206;Q00653 1-307;4-332). The assay is described as follows: protein binding microarray; high values mean tight binding. The following applies: dsDNA, one strand shown.
In the case of GGAAACCTCCT, the binding signal was -0.573 z-score.

Turning to AGATACATCCC, the binding signal is -0.673 z-score.

Sequence AGATTACCCCC had a binding signal of 1.2 z-score.

Turning to CGGATCTTCCT, the binding signal was -0.836 z-score.

As to CGATGTCTCCT, the binding signal is -0.849 z-score.

As to CGATAGCTCCT, the binding signal was -1.04 z-score.

With CGATTAATCCC, the binding signal was -0.137 z-score.

AGGATGTTCCC gave a binding signal of 0.0834 z-score.

On to AGGATCACCCT, for which the binding signal was -0.525 z-score.

GGGAATCTCCT returned a binding signal of 0.912 z-score.

As for CGAGTCTTCCC, the binding signal is -0.304 z-score.

With AGAATGCTCCC, the binding signal is -0.621 z-score.

As for GGAGAAGTCCT, the binding signal is -0.585 z-score.

For AAATTGCTCCT, the binding signal was -0.813 z-score.

Consider AAAGGTCCCCT, for which the binding signal amounted to 0.742 z-score.

CGGAATCCCCT registered a binding signal of 2.13 z-score.

As to AAAGTTACCCT, the binding signal worked out at 0.376 z-score.

Consider CAGAACCTCCT, for which the binding signal was -0.938 z-score.

Regarding GAGTTGTTCCC, the binding signal was -0.206 z-score.

On to AAGAAAGCCCT, for which the binding signal is -0.581 z-score.

GAGAGATTCCC: the binding signal was 0.545 z-score.

With GAATTTGTCCC, the binding signal came out at 0.944 z-score.

With CGGAAATTCCC, the binding signal was determined as 2.39 z-score.

Turning to GAATATATCCC, the binding signal is -0.268 z-score.

On to GAAGTCTTCCC, for which the binding signal was -0.339 z-score.

In the case of AGGTTCGCCCT, the binding signal is -0.838 z-score.

In turn, GAAAAAACCCC gave a binding signal of 2.2 z-score.

The sequence CGGGTATCCCC came in with a binding signal of 2.01 z-score.

Sequence AGAGTGTCCCT came in with a binding signal of 0.604 z-score.

In the case of GGGTACCTCCC, the binding signal worked out at 0.843 z-score.

Sequence GAAAACCCCCT returned a binding signal of 2.59 z-score.

CGGGGCATCCT had a binding signal of 0.306 z-score.

As for GAGATTGCCCC, the binding signal was 0.468 z-score.

As for CGGAACACCCT, the binding signal was -0.316 z-score.

In turn, AGATAAGTCCC returned a binding signal of 0.806 z-score.

Take CGAGTGGTCCC: the binding signal was -0.369 z-score.

AAGGTAGCCCC: the binding signal came to 0 z-score.

GAGTGCGCCCC registered a binding signal of 0.0378 z-score.

In another assay the target is RELB subunit;p50 subunit (Homo sapiens;Homo sapiens, UniProt Q01201;P19838 120-401;7-356). The assay is described as above. The following applies: dsDNA, one strand shown.
GGAAACCTCCT: the binding signal is -1.02 z-score.

With AGATACATCCC, the binding signal was -0.73 z-score.

On to AGATTACCCCC, for which the binding signal turned out to be 1.18 z-score.

As for CGGATCTTCCT, the binding signal is -1.21 z-score.

On to CGATGTCTCCT, for which the binding signal was -1.04 z-score.

As to CGATAGCTCCT, the binding signal was -1.34 z-score.

Consider CGATTAATCCC, for which the binding signal came out at 0.0473 z-score.

On to AGGATGTTCCC, for which the binding signal is -0.426 z-score.

Consider AGGATCACCCT, for which the binding signal is -0.14 z-score.

GGGAATCTCCT registered a binding signal of 0.367 z-score.

In the case of CGAGTCTTCCC, the binding signal is -0.386 z-score.

For the sequence AGAATGCTCCC, the binding signal was -0.576 z-score.

As for GGAGAAGTCCT, the binding signal was -0.798 z-score.

On to AAATTGCTCCT, for which the binding signal was -0.967 z-score.

The sequence AAAGGTCCCCT showed a binding signal of 1.05 z-score.

Consider CGGAATCCCCT, for which the binding signal was 2.43 z-score.

AAAGTTACCCT displayed a binding signal of 0.557 z-score.

As to CAGAACCTCCT, the binding signal is -0.924 z-score.

Regarding GAGTTGTTCCC, the binding signal was -0.327 z-score.

Turning to AAGAAAGCCCT, the binding signal was -0.838 z-score.

GAGAGATTCCC registered a binding signal of 0.433 z-score.

GAATTTGTCCC: the binding signal is 0.998 z-score.

For the sequence CGGAAATTCCC, the binding signal was found to be 1.19 z-score.

On to GAATATATCCC, for which the binding signal is -0.131 z-score.

Take GAAGTCTTCCC: the binding signal is -0.349 z-score.

Turning to AGGTTCGCCCT, the binding signal was -0.727 z-score.

Turning to GAAAAAACCCC, the binding signal turned out to be 2.14 z-score.

Sequence CGGGTATCCCC yielded a binding signal of 0.893 z-score.

The sequence AGAGTGTCCCT registered a binding signal of 0.851 z-score.

GGGTACCTCCC: the binding signal is 0.429 z-score.

GAAAACCCCCT registered a binding signal of 3.02 z-score.

With CGGGGCATCCT, the binding signal came out at 0.179 z-score.

GAGATTGCCCC came in with a binding signal of 0.435 z-score.

Regarding CGGAACACCCT, the binding signal is -0.373 z-score.

The sequence AGATAAGTCCC gave a binding signal of 1.2 z-score.

In turn, CGAGTGGTCCC registered a binding signal of 0.0154 z-score.

In turn, AAGGTAGCCCC registered a binding signal of 0.152 z-score.

Turning to GAGTGCGCCCC, the binding signal is -0.305 z-score.

The target in a further assay is T1, RELB subunit;p52 subunit (Homo sapiens;Homo sapiens, UniProt Q01201;Q00653 120-401;4-332).
T1 sequence 1: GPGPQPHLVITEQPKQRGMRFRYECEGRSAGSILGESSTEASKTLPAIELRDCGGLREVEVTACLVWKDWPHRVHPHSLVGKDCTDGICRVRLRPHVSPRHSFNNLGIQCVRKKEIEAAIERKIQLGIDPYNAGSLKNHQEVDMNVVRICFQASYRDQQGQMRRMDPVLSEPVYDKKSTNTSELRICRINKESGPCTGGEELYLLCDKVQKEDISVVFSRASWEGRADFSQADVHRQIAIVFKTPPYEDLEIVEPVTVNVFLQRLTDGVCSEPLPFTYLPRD
T1 sequence 2: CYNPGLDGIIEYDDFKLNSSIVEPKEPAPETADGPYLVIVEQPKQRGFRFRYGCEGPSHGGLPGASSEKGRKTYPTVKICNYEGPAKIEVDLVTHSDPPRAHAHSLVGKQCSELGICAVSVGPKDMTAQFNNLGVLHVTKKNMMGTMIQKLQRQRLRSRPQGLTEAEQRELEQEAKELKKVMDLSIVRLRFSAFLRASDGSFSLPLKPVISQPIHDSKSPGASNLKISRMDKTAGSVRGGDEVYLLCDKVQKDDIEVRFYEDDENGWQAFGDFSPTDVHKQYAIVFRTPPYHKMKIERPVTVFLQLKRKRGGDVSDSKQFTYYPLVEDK
The description is as above. The following applies: dsDNA, one strand shown.
As to GGAAACCTCCT, the binding signal is -0.75 z-score.

In the case of AGATACATCCC, the binding signal is -0.746 z-score.

AGATTACCCCC returned a binding signal of 1.63 z-score.

For the sequence CGGATCTTCCT, the binding signal is -0.889 z-score.

With CGATGTCTCCT, the binding signal is -0.858 z-score.

On to CGATAGCTCCT, for which the binding signal was -1 z-score.

As for CGATTAATCCC, the binding signal was -0.161 z-score.

In the case of AGGATGTTCCC, the binding signal was -0.342 z-score.

In the case of AGGATCACCCT, the binding signal was -0.242 z-score.

In the case of GGGAATCTCCT, the binding signal was 0.827 z-score.

Take CGAGTCTTCCC: the binding signal is -0.409 z-score.

Regarding AGAATGCTCCC, the binding signal was -0.823 z-score.

In the case of GGAGAAGTCCT, the binding signal is -0.864 z-score.

Turning to AAATTGCTCCT, the binding signal is -0.7 z-score.

AAAGGTCCCCT registered a binding signal of 0.989 z-score.

Consider CGGAATCCCCT, for which the binding signal turned out to be 2.22 z-score.

For AAAGTTACCCT, the binding signal was 0.191 z-score.

As to CAGAACCTCCT, the binding signal is -0.944 z-score.

GAGTTGTTCCC: the binding signal is -0.463 z-score.

Take AAGAAAGCCCT: the binding signal was -0.728 z-score.

As for GAGAGATTCCC, the binding signal turned out to be 0.292 z-score.

Sequence GAATTTGTCCC gave a binding signal of 0.873 z-score.

Regarding CGGAAATTCCC, the binding signal was 2.04 z-score.

As for GAATATATCCC, the binding signal is -0.295 z-score.

GAAGTCTTCCC: the binding signal is -0.537 z-score.

With AGGTTCGCCCT, the binding signal was -0.728 z-score.

As to GAAAAAACCCC, the binding signal is 2.12 z-score.

Sequence CGGGTATCCCC returned a binding signal of 1.59 z-score.

On to AGAGTGTCCCT, for which the binding signal worked out at 1.25 z-score.

Turning to GGGTACCTCCC, the binding signal turned out to be 0.437 z-score.

The sequence GAAAACCCCCT registered a binding signal of 2.62 z-score.

For CGGGGCATCCT, the binding signal worked out at 0.34 z-score.

As to GAGATTGCCCC, the binding signal was 0.366 z-score.

Consider CGGAACACCCT, for which the binding signal is -0.287 z-score.

With AGATAAGTCCC, the binding signal was 0.954 z-score.

CGAGTGGTCCC: the binding signal is -0.138 z-score.

In the case of AAGGTAGCCCC, the binding signal is 0.184 z-score.

For GAGTGCGCCCC, the binding signal was -0.0411 z-score.

For another assay, the target named is C-Rel subunit;p50 subunit (Homo sapiens;Homo sapiens, UniProt Q04864;P19838 1-285;7-356). Described as above. The following applies: dsDNA, one strand shown.
Regarding GGAAACCTCCT, the binding signal was -0.436 z-score.

Take AGATACATCCC: the binding signal is -0.981 z-score.

AGATTACCCCC displayed a binding signal of 1.21 z-score.

Take CGGATCTTCCT: the binding signal is -0.859 z-score.

For CGATGTCTCCT, the binding signal is -1.52 z-score.

Regarding CGATAGCTCCT, the binding signal was -1.65 z-score.

For CGATTAATCCC, the binding signal is -0.0218 z-score.

AGGATGTTCCC displayed a binding signal of 0.00777 z-score.

For AGGATCACCCT, the binding signal was -0.558 z-score.

Sequence GGGAATCTCCT returned a binding signal of 0.987 z-score.

Sequence CGAGTCTTCCC gave a binding signal of 0.0328 z-score.

As for AGAATGCTCCC, the binding signal is -0.92 z-score.

For the sequence GGAGAAGTCCT, the binding signal was -0.433 z-score.

Turning to AAATTGCTCCT, the binding signal was -1.33 z-score.

For AAAGGTCCCCT, the binding signal stood at 0.669 z-score.

The sequence CGGAATCCCCT returned a binding signal of 1.83 z-score.

AAAGTTACCCT had a binding signal of 0.279 z-score.

In the case of CAGAACCTCCT, the binding signal is -1.48 z-score.

Turning to GAGTTGTTCCC, the binding signal is -0.00411 z-score.

On to AAGAAAGCCCT, for which the binding signal is -0.563 z-score.

GAGAGATTCCC displayed a binding signal of 0.909 z-score.

Take GAATTTGTCCC: the binding signal was found to be 1.27 z-score.

In turn, CGGAAATTCCC showed a binding signal of 2.28 z-score.

Consider GAATATATCCC, for which the binding signal was -0.368 z-score.

Turning to GAAGTCTTCCC, the binding signal came to 0.175 z-score.

Turning to AGGTTCGCCCT, the binding signal is -1.03 z-score.

In turn, GAAAAAACCCC came in with a binding signal of 1.45 z-score.

With CGGGTATCCCC, the binding signal stood at 1.64 z-score.

AGAGTGTCCCT registered a binding signal of 0.738 z-score.

With GGGTACCTCCC, the binding signal came to 0.243 z-score.

As to GAAAACCCCCT, the binding signal stood at 1.99 z-score.

With CGGGGCATCCT, the binding signal is 0.188 z-score.

As to GAGATTGCCCC, the binding signal came to 1.1 z-score.

CGGAACACCCT: the binding signal is -0.444 z-score.

The sequence AGATAAGTCCC had a binding signal of 0.899 z-score.

As for CGAGTGGTCCC, the binding signal was -0.515 z-score.

Regarding AAGGTAGCCCC, the binding signal turned out to be 0.249 z-score.

Turning to GAGTGCGCCCC, the binding signal is -0.0592 z-score.
